# From article PMC8384837, “Expanding the binding specificity for RNA recognition by a PUF domain”
# Legend:
# Assay in all cases: yeast three-hybrid, YBZ-1, SC-Leu-His + 0.5 mM 3-AT, 4 days
# Conditions in all cases: tags: N-Gal4 AD-HA kept; label: inside an RPR1-promoter hybrid RNA with tandem MS2 sites; ssRNA
# PUM1 PUF domain R3-GRV = PUM1 PUF domain R3-GRV (Homo sapiens, UniProt Q14671 828-1176, C935G;Q939V)
# Outline: (§1)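 The interaction score is the log change in variant frequency from input to selection. Scores were computed in log2 with a pseudocount of 1 for absent variants, using Illumina sequencing of PCR-amplified repeat regions. The input came from four days on SC-Leu and the selection from four days on SC-Leu-His + 0.5 mM 3-AT. The cells were strain YBZ-1 (LexA–MS2 coat fusion, HIS3 reporter) co-expressing Pumilio-1 PUF domain libraries and matching RNA elements from a centromeric plasmid.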
# PUM1 PUF domain R3-ARP = PUM1 PUF domain R3-ARP (Homo sapiens, UniProt Q14671 828-1176, C935A;Q939P)
# Outline: as §1
# PUM1 PUF domain R3-RTG = PUM1 PUF domain R3-RTG (Homo sapiens, UniProt Q14671 828-1176, C935R;R936T;Q939G)
# Outline: as §1
# PUM1 PUF domain R3-PWF = PUM1 PUF domain R3-PWF (Homo sapiens, UniProt Q14671 828-1176, C935P;R936W;Q939F)
# Outline: as §1
# PUM1 PUF domain R8-GWQ = PUM1 PUF domain R8-GWQ (Homo sapiens, UniProt Q14671 828-1176, N1122G;Y1123W)
# Outline: as §1
# PUM1 PUF domain R4-SCS = PUM1 PUF domain R4-SCS (Homo sapiens, UniProt Q14671 828-1176, N971S;H972C;Q975S)
# Outline: as §1
# PUM1 PUF domain R5-MRE = PUM1 PUF domain R5-MRE (Homo sapiens, UniProt Q14671 828-1176, C1007M;Q1011E)
# Outline: as §1
# PUM1 PUF domain R6-AFS = molecular target: T1, PUM1 PUF domain R6-AFS (Homo sapiens, UniProt Q14671 828-1176, N1043A;Y1044F;Q1047S)
# T1 sequence: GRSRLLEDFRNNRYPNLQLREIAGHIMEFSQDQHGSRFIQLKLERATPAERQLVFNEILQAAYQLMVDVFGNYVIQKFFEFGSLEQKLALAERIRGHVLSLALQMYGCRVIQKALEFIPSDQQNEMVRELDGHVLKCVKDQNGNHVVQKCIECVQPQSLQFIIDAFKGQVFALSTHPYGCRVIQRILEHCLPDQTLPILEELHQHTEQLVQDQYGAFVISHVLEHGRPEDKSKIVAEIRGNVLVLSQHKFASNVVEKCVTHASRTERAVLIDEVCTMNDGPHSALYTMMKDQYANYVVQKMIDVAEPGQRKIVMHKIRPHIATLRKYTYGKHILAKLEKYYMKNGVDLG
# Outline: as §1
# PUM1 PUF domain R4-TRQ = PUM1 PUF domain R4-TRQ (Homo sapiens, UniProt Q14671 828-1176, N971T;H972R)
# Outline: as §1
# PUM1 PUF domain R4-EYD = PUM1 PUF domain R4-EYD (Homo sapiens, UniProt Q14671 828-1176, N971E;H972Y;Q975D)
# Outline: as §1
# PUM1 PUF domain R5-TKR = PUM1 PUF domain R5-TKR (Homo sapiens, UniProt Q14671 828-1176, C1007T;R1008K;Q1011R)
# Outline: as §1
# PUM1 PUF domain R5-KAD = PUM1 PUF domain R5-KAD (Homo sapiens, UniProt Q14671 828-1176, C1007K;R1008A;Q1011D)
# Outline: as §1
# PUM1 PUF domain R5-DLR = PUM1 PUF domain R5-DLR (Homo sapiens, UniProt Q14671 828-1176, C1007D;R1008L;Q1011R)
# Outline: as §1
# PUM1 PUF domain R1-TFE = PUM1 PUF domain R1-TFE (Homo sapiens, UniProt Q14671 828-1176, S863T;R864F;Q867E)
# Outline: as §1
# PUM1 PUF domain R1-RNS = PUM1 PUF domain R1-RNS (Homo sapiens, UniProt Q14671 828-1176, S863R;R864N;Q867S)
# Outline: as §1
# Sequence of PUM1 PUF domain R5-DLR (Q14671 828-1176 C1007D/R1008L/Q1011R): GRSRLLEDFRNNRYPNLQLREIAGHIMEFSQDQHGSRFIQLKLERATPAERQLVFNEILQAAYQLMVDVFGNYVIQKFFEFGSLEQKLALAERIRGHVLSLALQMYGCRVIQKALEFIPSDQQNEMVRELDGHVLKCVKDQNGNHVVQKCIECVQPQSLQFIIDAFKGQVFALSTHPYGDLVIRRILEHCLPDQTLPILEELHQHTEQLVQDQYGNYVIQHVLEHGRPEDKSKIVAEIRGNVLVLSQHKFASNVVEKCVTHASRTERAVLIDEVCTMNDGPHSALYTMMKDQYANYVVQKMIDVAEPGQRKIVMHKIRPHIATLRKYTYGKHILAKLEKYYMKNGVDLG
# Sequence of PUM1 PUF domain R5-TKR (Q14671 828-1176 C1007T/R1008K/Q1011R): as the sequence (Q14671 828-1176 C1007D/R1008L/Q1011R) above, with D180T, L181K counted along it
# Sequence of PUM1 PUF domain R5-KAD (Q14671 828-1176 C1007K/R1008A/Q1011D): as the sequence (Q14671 828-1176 C1007D/R1008L/Q1011R) above, with D180K, L181A, R184D counted along it
sequence,measurement,setting,value
GGCUAGAACUAGUGGAUCCCCCGGCGCCCGGCGGCUCGAGCCCGGGUAAGUGUAAUUAGUCUGCAUGCCGCCGGGCGCCAUGCCUGCAGGUCGACUCUAGAAAACAUG,binding signal,PUM1 PUF domain R3-GRV,1.12 log2 enrichment (interaction score)
same,binding signal,PUM1 PUF domain R3-ARP,1.4 log2 enrichment (interaction score)
same,binding signal,PUM1 PUF domain R3-RTG,2.9 log2 enrichment (interaction score)
same,binding signal,PUM1 PUF domain R3-PWF,1.18 log2 enrichment (interaction score)
GGCUAGAACUAGUGGAUCCCCCGGCGCCCGGCGGCUCGAGCCCGGGUAAGUGUAAAUAGUCUGCAUGCCGCCGGGCGCCAUGCCUGCAGGUCGACUCUAGAAAACAUG,binding signal,PUM1 PUF domain R3-GRV,2.81 log2 enrichment (interaction score)
same,binding signal,PUM1 PUF domain R8-GWQ,2.82 log2 enrichment (interaction score)
same,binding signal,PUM1 PUF domain R4-SCS,2.13 log2 enrichment (interaction score)
same,binding signal,PUM1 PUF domain R5-MRE,1.14 log2 enrichment (interaction score)
same,binding signal,PUM1 PUF domain R3-ARP,4.92 log2 enrichment (interaction score)
same,binding signal,PUM1 PUF domain R6-AFS,1.74 log2 enrichment (interaction score)
same,binding signal,PUM1 PUF domain R4-TRQ,4.68 log2 enrichment (interaction score)
same,binding signal,PUM1 PUF domain R4-EYD,2.77 log2 enrichment (interaction score)
same,binding signal,PUM1 PUF domain R3-PWF,3.15 log2 enrichment (interaction score)
GGCUAGAACUAGUGGAUCCCCCGGCGCCCGGCGGCUCGAGCCCGGGUAAGCGUAAAUAGUCUGCAUGCCGCCGGGCGCCAUGCCUGCAGGUCGACUCUAGAAAACAUG,binding signal,PUM1 PUF domain R8-GWQ,3.56 log2 enrichment (interaction score)
GGCUAGAACUAGUGGAUCCCCCGGCGCCCGGCGGCUCGAGCCCGGGUAAGUGUCAAUAGUCUGCAUGCCGCCGGGCGCCAUGCCUGCAGGUCGACUCUAGAAAACAUG,binding signal,PUM1 PUF domain R5-TKR,6.59 log2 enrichment (interaction score)
same,binding signal,PUM1 PUF domain R5-KAD,2.78 log2 enrichment (interaction score)
same,binding signal,PUM1 PUF domain R5-DLR,4.71 log2 enrichment (interaction score)
GGCUAGAACUAGUGGAUCCCCCGGCGCCCGGCGGCUCGAGCCCGGGUAAGUGUAAAUGGUCUGCAUGCCGCCGGGCGCCAUGCCUGCAGGUCGACUCUAGAAAACAUG,binding signal,PUM1 PUF domain R1-TFE,6.33 log2 enrichment (interaction score)
same,binding signal,PUM1 PUF domain R1-RNS,0.7 log2 enrichment (interaction score)
